Data: PubChem BioAssay AID651803 (National Center for Advancing Translational Sciences (NCATS), 2012)
Fewer than 10 of roughly 1,200 compounds were called active. The call rests on the fitted dose curve; in most records, active means well fitted curve in the direction sought with a large enough effect; inconclusive means small, poorly fitted or top-dose-only effect, or another doubt; inactive means no such curve, though single readings can be large or run the other way. The list is a sample of the results.

target: Transcriptional regulator ERG (Homo sapiens) (UniProt P11308); assay: qHTS for Small Molecule Inhibitors of the ERG Ets/DNA interaction: TR assay against cherry picks; settings: ERG Ets domain-DNA fluorescence polarization, Texas red probe; series mostly up to 154 µM; activity change, negative = inhibition: at the top concentration; further: % of control where 0% means no effect
Excerpt: The Ets family of proteins is a family of ~30 conserved transcription factors defined by the presence of an ~85 amino acid domain referred to as the Ets domain, which mediates sequence-specific DNA binding to a core DNA element GGAA/T.The Ets family member ERG has been linked to several neoplasms. […] More extensive studies of the effects of over-expression of ERG in prostate cells have recently been carried out and have shown that over-expression of ERG results in increased invasion. […] We will carry out a high throughout screen to identify inhibitors of the interaction between ERG and DNA using a fluorescence polarization (FP) assay with a His-tagged ERG Ets domain and fluorescently-labeled DNA probes to develop small molecule inhibitors of this interaction as probes to test this hypothesis and lay the groundwork for the development of targeted therapies against ERG. This is the confirmation against the cherry picks in theprimary screening assay. NIH Molecular Libraries Probe Production Network [MLPCN] NIH Chemical Genomics Center [NCGC] Grant: NS066464 PI Name: John Bushweller, University of Virgina
1.5 ul of protein solution (1 uM ERG domain in 300mM KCl, 50mM Tris-HCl, 1mM EDTA, 1mM DTT, pH 7.5); 20 nl Control plate and compound library plate; 1.5 ul mixture of 5 nM Fluorescein-DNA and 100nM Texas-615-DNA solution in same buffer as above solution; measure fluorescence polarization sequentially for fluorescein (Excitation = 480 nm, Emission = 535s, 535p nm) and Texas red (Excitation = 555 nm, Emission = 632s, 632p nm).

Chain of Transcriptional regulator ERG (Homo sapiens) (P11308 whole entry, looked up, the tested form may be a part): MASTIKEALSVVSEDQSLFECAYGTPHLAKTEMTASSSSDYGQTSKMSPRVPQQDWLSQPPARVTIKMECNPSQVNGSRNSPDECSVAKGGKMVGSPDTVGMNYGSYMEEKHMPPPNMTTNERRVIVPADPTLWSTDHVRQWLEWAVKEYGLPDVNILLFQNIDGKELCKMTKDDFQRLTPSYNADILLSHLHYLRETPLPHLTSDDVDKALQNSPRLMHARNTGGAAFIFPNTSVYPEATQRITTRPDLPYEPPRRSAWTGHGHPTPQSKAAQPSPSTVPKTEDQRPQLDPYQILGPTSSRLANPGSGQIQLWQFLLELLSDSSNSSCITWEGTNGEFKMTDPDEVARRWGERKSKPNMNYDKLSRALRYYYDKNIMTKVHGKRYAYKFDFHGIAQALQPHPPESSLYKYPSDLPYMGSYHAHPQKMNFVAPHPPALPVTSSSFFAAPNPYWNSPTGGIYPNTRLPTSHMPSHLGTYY

Activity change, negative = inhibition, inactive:
O=C(OCCOCCN=C1NS(=O)(=O)c2ccccc21)c1ccccc1Br 4.92%, CC(=O)Nc1ccc(NC(=O)Cn2c(=O)n(-c3ccccc3)c(=O)c3oc4ccccc4c32)cc1 0.864%, COc1ccc(C(=O)n2nc(C)c(Br)c2C)cc1OC 1.94%, N#Cc1c(C(F)(F)F)cc(-c2cccs2)nc1SCC(=O)Nc1cccc(Br)c1 5.95%, N#CCCN(C(=S)NC(=O)C1CCCCC1)c1ccccc1F -3.69%, Cc1ccc2c(COC(=O)c3ccccc3Br)cc(=O)oc2c1 -0.0577%, COc1ccc(NC(=O)NCc2ccccn2)c(OC)c1 -2.62%, O=C(c1ccccc1)c1ccc[nH]1 -4.34%, Cc1ccc([N+](=O)[O-])c2c1C(N1CC(C)OC(C)C1)C(C)(C)O2 (stereo not drawn) 5.79%, COc1ccccc1NC(=O)Cn1c(=O)n(CCC(=O)NCC2CCCO2)c(=O)c2cc(OC)c(OC)cc21 (stereo not drawn) 0.0258%, Clc1ccc(-c2csc(N/N=C/c3ccco3)n2)cc1 -19.8%, CCOC(=O)CC1COCCN1Cc1cn[nH]c1-c1cc(OC)c(OC)c(OC)c1 (stereo not drawn) 5.39%, COc1cc(C(=O)Nc2ccc(Cl)c([N+](=O)[O-])c2)cc(OC)c1OC -8.44%, COc1cccc2c1C(=N)c1c(O)c3c(c(O)c1C2=O)CC(O)(C(C)=O)CC3OC1CC(N)C(O)C(C)O1 (stereo not drawn) 10.9%, O=C(NCc1cccc(Cl)c1)c1ccncc1 -9.86%, Cc1cccc(C)c1NC(=O)C1(N2C(=O)CC2c2ccccc2)CCCCC1 (stereo not drawn) 0.216%, CC1(C)CC2CC(C)(CN2C(=O)c2ccc([N+](=O)[O-])cc2)C1 (stereo not drawn) 0.742%, CN(C)c1nc(N)nc(Cn2nnc(-c3ccc(C(F)(F)F)cc3)n2)n1 3.53%, CC(NC(=O)c1cn(C)c2ccc(S(=O)(=O)N3CCCC3)cc2c1=O)c1ccccc1 (stereo not drawn) -1.61%, Cc1[nH]c(=O)[nH]c(=O)c1/C=N/NC(=O)[C@H](C)N 2.01%, CCOC(=O)N1CCC(NC(=O)CSCc2nc(-c3ccc(OCC)cc3)oc2C)CC1 -9.6%, CC(C)(O)CN(CCCNC(=S)Nc1ccccc1)C(=S)Nc1ccccc1 -0.187%, S=c1[nH]nc(CSCCOc2ccccc2)o1 -12.2%, Cn1c(CO)cnc1SCc1ccc(F)cc1 18.1%, COc1ccc(CNC(=O)c2cccnc2SC)cc1OC -8.6%, Cc1cc(C)c2c(N)c(C(=O)c3ccc(Cl)cc3)sc2n1 5.05%, CCC1Oc2ccccc2N(CC(=O)NC2CC2)C1=O (stereo not drawn) -0.665%, Oc1c(Cl)cc(Oc2cc(Cl)c(O)c(CN3CCOCC3)c2)cc1CN1CCOCC1 -6.09%, COc1ccc(S(=O)(=O)NCCNC(=O)N2CCOCC2)cc1 3.17%, O=C(CCNC(=O)c1ccccc1Cl)NCCCSc1ccccc1 3.19%, Cn1c(CNC(=O)c2cccs2)n[nH]c1=S 5.98%, CCCCC1=NN(C(=O)c2ccco2)C(O)(C(F)(F)F)C1 (stereo not drawn) -2.3%, CCC(=O)N1CCN(c2nc3ccc(Br)cc3s2)CC1 2.3%
